From PubChem BioAssay AID1159580 (chemical genetic matrix, 2015)
The campaign covered roughly 5,500 compounds. About 2,000 (36%) were called active. Roughly 18% stayed inconclusive and do not appear here. Rule as the data show it: active = normalized growth mostly below about 0.91 (no sharp cut-off); inconclusive = no clear call, values can overlap the other calls; inactive = mostly above about 0.92. This is one part of the list.

Assay: chemical genetic growth profiling, strain panel (AID 1159580);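 also: tested at 20 µM; growth read once vehicle control cultures reached saturation at 30 °C; 1 = growth at the plate median or of vehicle wells; lower values mean less growth of the strain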
Settings: S. cerevisiae deletion strains, growth OD

Measured: normalized growth

OC(CCN1CCCCC1)(c1ccccc1)C1CC2C=CC1C2 (centres undefined)
inactive: locus YAL021C, strain ccr4, active compounds read low 1.01 | locus YAL026C, strain drs2, active compounds read low 1 | locus YAL030W, strain snc1, active compounds read low 1.02 | locus YBL061C, strain skt5, active compounds read low 1.02 | locus YBR009C, strain hhf1, active compounds read low 0.985 | locus YBR023C, strain chs3, active compounds read low 0.999 | locus YBR171W, strain sec66, active compounds read low 1 | locus YBR231C, strain swc5, active compounds read low 0.999 | locus YBR279W, strain paf1, active compounds read low 0.99 | locus YCL011C, strain gbp2, active compounds read low 1.01 | locus YCL016C, strain dcc1, active compounds read low 1.04 | locus YCL061C, strain MRC1, active compounds read low 0.996 | locus YCL069W, strain vba3, active compounds read low 0.977 | locus YCR088W, strain abp1, active compounds read low 1 | locus YDL005C, strain med2, active compounds read low 1 | locus YDL040C, strain nat1, active compounds read low 1 | locus YDR001C, strain nth1, active compounds read low 0.997 | locus YDR069C, strain doa4, active compounds read low 1.02 | locus YDR137W, strain rgp1, active compounds read low 1.01 | locus YDR159W, strain sac3, active compounds read low 0.992 | locus YDR195W, strain ref2 1.01 | locus YDR297W, strain sur2, active compounds read low 1 | locus YDR334W, strain swr1, active compounds read low 0.965 | locus YDR335W, strain msn5, active compounds read low 1 | locus YDR392W, strain spt3, active compounds read low 1.03 | locus YEL003W, strain gim4, active compounds read low 0.993 | locus YEL037C, strain rad23, active compounds read low 0.988 | locus YEL061C, strain CIN8 (second series), active compounds read low 0.983 | locus YER015W, strain faa2, active compounds read low 1 | locus YER016W, strain bim1, active compounds read low 1.03 | locus YER111C, strain swi4, active compounds read low 1 | locus YER155C, strain BEM2 (second series), active compounds read low 1.01 | locus YFR010W, strain ubp6, active compounds read low 0.966 | locus YGL167C, strain pmr1, active compounds read low 1 | locus YGL173C, strain kem1, active compounds read low 1.01 | locus YGL227W, strain vid30, active compounds read low 0.989 | locus YGL240W, strain doc1, active compounds read low 0.994 | locus YGL253W, strain hxk2, active compounds read low 1.01 | locus YHR013C, strain ard1, active compounds read low 1.03 | locus YHR027C, strain rpn1, active compounds read low 0.991 | locus YHR030C, strain SLT2, active compounds read low 0.977 | locus YHR079C, strain IRE1, active compounds read low 0.996 | locus YHR142W, strain chs7, active compounds read low 1 | locus YJL092W, strain hpr5, active compounds read low 1.01 | locus YJL095W, strain BCK1 (second series), active compounds read low 1 | locus YJL095W, strain BCK1, active compounds read low 0.996 | locus YJL115W, strain asf1, active compounds read low 0.984 | locus YJL129C, strain trk1, active compounds read low 0.987 | locus YJL154C, strain vps35, active compounds read low 0.987 | locus YJL164C, strain tpk1, active compounds read low 0.997 | locus YJL166W, strain qcr8, active compounds read low 0.982 | locus YJR066W, strain TOR1, active compounds read low 0.935 | locus YKL160W, strain elf1, active compounds read low 1.03 | locus YKR026C, strain gcn3, active compounds read low 0.987 | locus YKR091W, strain srl3, active compounds read low 1 | locus YLL001W, strain dnm1, active compounds read low 0.993 | locus YLL026W, active compounds read low 0.997 | locus YLL041C, strain sdh2, active compounds read low 1.03 | locus YLR027C, strain aat2, active compounds read low 1 | locus YLR113W, strain HOG1, active compounds read low 0.987 | locus YLR221C, strain rsa3, active compounds read low 0.993 | locus YLR258W, strain gsy2, active compounds read low 0.998 | locus YLR262C, strain YPT6 (second series), active compounds read low 0.984 | locus YLR320W, strain mms22, active compounds read low 0.979 | locus YLR342W, strain FKS1, active compounds read low 1.01 | locus YLR357W, strain rsc2, active compounds read low 0.995 | locus YLR370C, strain arc18, active compounds read low 1.01 | locus YLR384C, strain iki3, active compounds read low 1.01 | locus YML120C, strain ndi1, active compounds read low 0.981 | locus YMR058W, strain fet3, active compounds read low 1 | locus YMR125W, strain sto1, active compounds read low 0.985 | locus YMR129W, active compounds read low 1 | locus YMR205C, strain PFK2, active compounds read low 1.01 | locus YMR231W, strain pep5, active compounds read low 0.995 | locus YNL071W, strain lat1, active compounds read low 0.985 | locus YNL183C, strain NPR1, active compounds read low 0.951 | locus YNL209W, strain ssb2, active compounds read low 0.995 | locus YNL248C, strain rpa49, active compounds read low 1 | locus YNL322C, strain KRE1 (second series), active compounds read low 0.995 | locus YNR049C, strain mso1, active compounds read low 1.01 | locus YOR001W, strain rrp6, active compounds read low 0.949 | locus YOR070C, strain gyp1, active compounds read low 0.989 | locus YOR080W, strain dia2, active compounds read low 1 | locus YOR083W, strain WHI5, active compounds read low 1.03 | locus YOR106W, strain vam3, active compounds read low 0.995 | locus YOR231W, strain MKK1, active compounds read low 0.991 | locus YOR265W, strain rbl2, active compounds read low 1.01 | locus YOR270C, strain vph1, active compounds read low 0.929 | locus YOR290C, strain snf2, active compounds read low 1.06 | locus YPL051W, strain arl3, active compounds read low 1.01 | locus YPL078C, strain atp4, active compounds read low 1.02 | locus YPL106C, strain sse1, active compounds read low 1.05 | locus YPL240C, strain hsp82, active compounds read low 0.982 | locus YPL256C, strain CLN2, active compounds read low 0.978
